TEAD-YAP block: TEAD-YAP interaction inhibition, primary screen, TEAD-YAP interaction inhibitor project, luminescence, HEK-TIYL cells; TEAD-Gal4/YAP UAS-luciferase luminescence; inhibition, % at 9.12 µM; 640,000 compounds, 1.4% hits; AID 1259422, 2018; in the data active = inhibition above about 32%;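 note: 0% = median of test compound wells and 100% = reference inhibitor wells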
GPR151 activ: activators of human GPR151, primary screen, cell-based, PathHunter beta-arrestin, luminescence. G-protein coupled receptor 151 (Homo sapiens), Q8TDV0. PathHunter beta-arrestin GPR151 cells. activation, % at 11.2 µM. 650,000 compounds, 1% hits. AID 1508602, 2020; in the data active = activation above about 4.9%;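 note: 0% = median of compound wells and 100% = cells with positive control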
FBW7 act: FBW7 E3 ligase activators, primary screen, biochemical, AlphaScreen, human; F-box/WD repeat-containing protein 7 (Homo sapiens), Q969H0; AlphaScreen FBW7–phospho-cyclin E peptide binding, activator screen; normalized activity (activation), % at 26.1 µM; 650,000 compounds, 0.13% hits; AID 1259310, 2017; in the data active = normalized activity above about 1.9%;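 note: purified mutant Fbw7 with reduced substrate affinity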
MITF inh: MITF inhibitors, primary screen, biochemical, AlphaScreen, human. Microphthalmia-associated transcription factor (Homo sapiens), O75030. AlphaScreen MITF homodimerization, bead proximity signal. inhibition, % at 2.6 µM. 650,000 compounds, 0.91% hits. AID 1259374, 2018; in the data active = inhibition above about 50%;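 note: 0% = vehicle wells with protein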
GPR151 confirm: GPR151 activators, triplicate retest, confirmation, cell-based, PathHunter beta-arrestin, luminescence; shares compounds with GPR151 activ; GPR151 PathHunter beta-arrestin cells, 90 min; % of EA-reagent control over plate median; activation, % at 11.2 µM; 6,700 tested, under 10 active;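 active = mean percent activation across replicates above the confirmation screen cutoff of 4.91%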
GPR119 counter: GPR119 activators in beta-arrestin cells, counter-screen for GPR151 activator project, cell-based, PathHunter beta-arrestin, luminescence, triplicate. 6,700 compounds, 0.3% hits. shares compounds with GPR151 activ. activation, % at 11.2 µM. 90 min; 0 = compound-well median, 100 = enzyme-acceptor control;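 active = mean percent activation in the counterscreen above 29.09%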;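 note: counterscreen on off-target GPR119 to flag nonselective hits from the GPR151 activator screen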
Target sequence (Q8TDV5 whole entry, looked up): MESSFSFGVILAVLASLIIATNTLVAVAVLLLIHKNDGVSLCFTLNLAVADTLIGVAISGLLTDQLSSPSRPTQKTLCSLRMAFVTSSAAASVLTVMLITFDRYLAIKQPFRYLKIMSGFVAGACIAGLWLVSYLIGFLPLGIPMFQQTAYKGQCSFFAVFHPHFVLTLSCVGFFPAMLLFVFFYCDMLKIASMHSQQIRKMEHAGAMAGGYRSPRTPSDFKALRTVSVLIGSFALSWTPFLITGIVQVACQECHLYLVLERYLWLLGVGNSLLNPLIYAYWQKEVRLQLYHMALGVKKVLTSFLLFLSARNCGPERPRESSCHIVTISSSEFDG
* marks the source's active call; other numbers are inactive results; . = no result shown; ! = not confirmed by another sample. Compounds with a hit are over-represented: about 3.5% of the library has one in this group of screens.

SMILES	TEAD-YAP block	GPR151 activ	FBW7 act	MITF inh	GPR151 confirm	GPR119 counter
CCCCC(=O)Nc1c2c(nc3c1CCC3)CCCC2	-4.1	-0.5	-0.1	-5.5	.	.
CCc1ccccc1OCC(=O)NCc1ccccc1	-5.0	5.8*	0.7	12.3	-0.4	0.2
CN1CC(=O)N2CCN(C(=O)c3cccc4ccccc34)C[C@@H]2C1=O	-3.9	0.2	-0.1	12.0	.	.
Cc1ccc(N=Cc2ccccc2O)cc1F	-0.1	1.2	0.8	26.9	.	.
CCCOc1ccc(C(=O)Nc2ccc(F)c([N+](=O)[O-])c2)cc1	-4.2	-0.3	0.1	-9.0	.	.
CN(CCCNC(=O)CCn1c(=O)c2cccn2c2cccnc21)C1CCCCC1	0.8	5.3*	0.2	-3.4	0.8	-5.5
Cc1cccc(CC(=O)Nc2cccc(-n3c(C)nc4ccccc4c3=O)c2)c1	-1.7	-1.8	0.2	18.3	.	.
Cc1cccc(N(CCOC(=O)/C=C/c2cccc(Cl)c2)C2=NS(=O)(=O)c3ccccc32)c1	-6.2	-2.0	-0.1	-9.1	.	.
CC(=O)Oc1cccc(/C=C(\C#N)C(=O)Nc2ccc([N+](=O)[O-])cc2C)c1	11.6	6.3*	0.3	13.1	-0.8	-9.0
COc1cccc(OC)c1C(=O)Nc1ccc(Br)cn1	-7.1	15.3*	0.0	-11.2	-0.7	4.0
CCOC(=O)c1c(NC(=O)CSc2nnc(CNC(=O)c3cc(OC)cc(OC)c3)n2-c2ccc(F)cc2)sc2c1CCCC2	0.9	-0.2	0.0	-1.8	.	.
CCOCCOC(=O)C1=C(C)Nc2ccc(C)cc2S1	2.0	12.7*	-0.1	8.9	1.4	11.0
Oc1ccc([C@H]2Oc3cc(O)cc(O)c3C[C@H]2O)cc1	-2.8	-1.4	0.1	28.2	.	.
Nc1cccc(N2C(=O)c3cccc(N)c3C2=O)c1	6.0	0.2	0.0	-1.7	.	.
Cc1ccccc1CN1CCC(N2CCCC2)CC1	-0.5	-0.9	0.2	47.2	.	.
COc1ccccc1C1N(c2cc(Cl)ccc2OC)C(=O)C2CCCN21 (stereo not given)	1.3	6.8*	0.0	3.9	-0.6	-7.6
CN1C(=O)/C(=C\c2ccc([N+](=O)[O-])cc2)c2ccccc21	-7.7	-0.4	0.5	11.8	.	.
CCN(CC)C(=O)COc1cc2oc(=O)c(CC(=O)OC)c(C)c2cc1Cl	-4.4	7.1*	-0.1	4.2	0.1	-1.7
COc1ccc(-n2ccnc2CN2CCN(C(C)C)C(CCO)C2)cc1 (stereo not given)	-1.2	5.0*	-0.1	5.1	0.1	-9.3
COc1ccc2cc(C(=O)Nc3ccccc3C)c(=N)oc2c1	-40.1	5.0*	0.1	11.2	0.1	-7.2
COC(=O)[C@@H]1CC[C@H](C)[C@@H](c2ccc(C)cc2)N1C(=O)c1ccc(/C=N/OC[C@@H](O)[C@H]2O[C@@H]3OC(C)(C)O[C@@H]3[C@H]2O)cc1	.	6.7*	-0.1	-2.7	0.6	10.6
CC(NC(=O)CSc1nc2ccc(N)cc2s1)c1ccccc1 (stereo not given)	3.3	6.3*	-0.2	-4.0	-0.1	-2.1
COc1ccc(NC2=CC(=O)CCC2)c(OC)c1	-5.6	7.8*!	0.0	5.1	0.8	7.9
COc1ccc(/C=C2\N=C(c3ccccc3Br)OC2=O)cc1OC(C)=O	0.4	1.0	0.0	1.6	.	.
Cc1cccc(CNC(=O)CC2C(=O)NCCN2Cc2c(F)cccc2Cl)n1 (stereo not given)	9.4	5.1*	0.0	-2.5	0.7	5.5
SMILES	TEAD-YAP block	GPR151 activ	FBW7 act	MITF inh	GPR151 confirm	GPR119 counter
Cc1cc(NC(=O)C(=O)NC(C)C)ccc1Br	-60.0	6.4*	0.1	20.6	-0.9	-7.6
CC1=CC2=NC(=O)/C(=C\c3ccc(-c4cccc(Cl)c4)o3)C(=N)N2O1	6.6	5.9*	0.1	-1.1	0.3	10.9
CC(=O)NC1=NN(C(C)=O)C(C)(c2ccc(-c3ccccc3)cc2)S1 (stereo not given)	5.6	0.1	0.3	1.0	.	.
Cc1ccc(C(=O)N/N=C/c2c3ccccc3cc3ccccc23)cn1	2.7	2.0	0.3	1.7	.	.
O=C(CSc1nc2ccccc2o1)Nc1ccccc1Cl	-41.5	-0.5	-0.1	3.0	.	.
CC(Oc1ccc(Br)cc1)C(=O)O/N=C(\N)c1cccc([N+](=O)[O-])c1 (stereo not given)	-6.0	5.7*	-0.1	12.9	-0.9	7.5
O=c1oc2ccc3ccccc3c2cc1-c1nc(-c2ccc(-c3ccccc3)cc2)cs1	6.0	0.5	0.1	10.4	.	.
CN1C(=O)/C(=c2\sc3nc(=O)c(Cc4ccccc4)nn3c2=O)c2ccccc21	3.4	5.5*	0.1	15.3	0.2	4.2
Cc1cncc2c(S(=O)(=O)N3CC[C@H](NC(=O)CN)C3)cccc12	5.4	6.1*	-0.1	8.3	-0.4	-10.6
Nc1nonc1C(O)c1ccccc1 (stereo not given)	16.1	-0.5	0.2	7.6	.	.
O=C(O)C1CCCCC1C(=O)Nc1nncs1 (stereo not given)	-2.3	-0.3	-0.1	-7.7	.	.
N#CC(C#N)=C1C=C(c2ccccc2)Oc2ccccc21	4.2	-0.4	-0.1	-0.4	.	.
CCOc1ccccc1C1C(C#N)=C(SCC(=O)Nc2ccccc2C)NC(C)=C1C(=O)OC (stereo not given)	-1.2	-0.8	0.1	-7.1	.	.
COc1ccc(CN2CCC3(CCC(CNS(=O)(=O)C(C)C)O3)CC2)cc1 (stereo not given)	0.4	6.3*	0.0	-3.4	-0.2	2.6
Cc1nonc1NC(=O)CSc1nc(Cc2ccccc2)nc2ccccc12	0.3	10.2*	-0.1	-7.8	-0.1	3.1
CC1C(=O)NN=C1C(=O)N/N=C\c1cccc(O)c1 (stereo not given)	28.3	-7.3	0.6	28.3	.	.
O=C(O)CNS(=O)(=O)c1ccc(Br)s1	-2.4	1.2	0.1	3.2	.	.
C[C@@H](NCCc1ccc(O)cc1)[C@@H](O)c1ccc(O)cc1	14.1	6.4*!	-0.1	17.7	-0.8	-12.8
Cc1cccc(C(=O)Nc2ncc(S(=O)(=O)c3ccc([N+](=O)[O-])cc3)s2)c1	-5.6	4.9*	-0.2	-4.2	0.2	7.8
COc1cc(CN2CCCCCC2)cc(OC)c1	-2.1	0.2	-0.1	-2.5	.	.
Cc1ccc(-c2ccc3c(c2)CC(CNC(=O)CCc2ccco2)O3)nc1 (stereo not given)	-44.9	6.4*	-0.1	-1.4	1.0	13.5
CCOC(=O)c1c(C)[nH]c(C(=O)CSc2nnc(NCc3ccccc3)s2)c1C	3.7	1.9	0.1	10.9	.	.
